High-throughput results (PubChem)
HIF-2a inh = HIF-2a reporter inhibitors, primary screen, luminescence, 786-0 RCC cells; 786-0 RCC cells HIF-2a reporter, luciferase luminescence, overnight; inhibition, % at 18.8 µM; 360,000 tested, 0.72% active; AID 624352, 2012;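 active = inhibition of the luminescence signal of 40% or more relative to plate controls, in a single-dose primary screen at 18.75 µM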
CF NFkB inh = inhibitors of PAF-induced NF-kB signaling, primary screen, cell-based, GFP fluorescence, uHTS; KKLEB NF-kB-GFP reporter, GFP fluorescence overnight; inhibition, % at 5 µM; 360,000 tested, 0.86% active;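 active = at least 50% inhibition at 5 µM, scaled per plate between neutral and stimulator controls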;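 also: PAF is a Pseudomonas aeruginosa culture filtrate used as stimulus; plate controls were PAF-stimulated DMSO wells for no effect and unstimulated DMSO wells for full effect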
Peg3 prom inh = Peg3 promoter-driven luciferase inhibitors, primary screen, cell-based, HeLa, luciferase luminescence | HeLa PEG-Prom luciferase reporter, overnight | inhibition, % at 20 µM | 360,000 tested, 1.7% active;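 active = inhibition of at least 50% at 20 µM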
ABHD5-PLIN5 inh = ABHD5-PLIN5 interaction inhibitors, primary screen, cell lysate, split luciferase complementation, luminescence; Perilipin-5 (Homo sapiens) + 1-acylglycerol-3-phosphate O-acyltransferase ABHD5 (Homo …; Split G. princeps luciferase complementation, 4 h; inhibition, % at 4 µM; 360,000 tested, 0.78% active; AID 602281, 2012;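 active = inhibition above the mean inhibition across every tested compound plus 3 SD, cut at about 22% in these data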;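 also: 0% = DMSO only wells and the 100% control is not disclosed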
TRPM1 prom inh = inhibitors of MITF-dependent TRPM1 promoter reporter, primary screen, cell-based, SK-MEL-5, single point, luciferase; SK-MEL-5 TRPM1 promoter luciferase, 24 h; inhibition, % at 12.5 µM; 330,000 tested, 0.83% active;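 active = mean inhibition across replicates of 60% or more, whatever share of single replicates reaches that level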
KKLEB tox = cytotoxicity in KKLEB CF airway cells, primary screen, cytotoxicity control for CF NF-kB inhibitor project, cell-based, uHTS, fluorescence assay plates; 360,000 tested, 0.36% active; KKLEB CF airway cells viability, ATPlite luminescence, overnight; hits give low values; cells stimulated with P. aeruginosa culture filtrate; activity change (cytotoxicity), % at 5 µM;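 active = corrected activity change at or below -50% at 5 µM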
Mdm2-MdmX confirm = retested Mdm2-MdmX interaction blockers, confirmation, cell-based, luminescence, single concentration, set 2 | AID 504601, 2011 | SaOS-2 split-luciferase Mdm2/MdmX complementation | shares compounds with HIF-2a inh | inhibition, % at 8 µM | 740 tested, 99% active;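 active = mean inhibition of the luminescence signal across two replicates at or above 26 percent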
Target sequence (O15151 whole entry, looked up): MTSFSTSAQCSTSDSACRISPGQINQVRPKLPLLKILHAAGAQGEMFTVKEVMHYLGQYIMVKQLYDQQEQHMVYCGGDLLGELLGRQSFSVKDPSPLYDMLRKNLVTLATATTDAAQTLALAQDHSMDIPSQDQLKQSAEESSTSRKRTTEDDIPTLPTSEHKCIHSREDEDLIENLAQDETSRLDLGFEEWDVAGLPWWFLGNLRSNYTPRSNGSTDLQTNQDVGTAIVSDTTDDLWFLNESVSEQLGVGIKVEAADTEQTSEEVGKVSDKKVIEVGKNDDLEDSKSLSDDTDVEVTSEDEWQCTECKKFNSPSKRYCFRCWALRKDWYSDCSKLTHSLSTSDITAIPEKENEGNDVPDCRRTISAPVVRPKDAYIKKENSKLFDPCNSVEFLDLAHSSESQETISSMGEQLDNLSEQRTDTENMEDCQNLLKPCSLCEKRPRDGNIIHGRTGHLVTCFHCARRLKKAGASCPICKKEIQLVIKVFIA
Target sequence (Q00987 whole entry, looked up): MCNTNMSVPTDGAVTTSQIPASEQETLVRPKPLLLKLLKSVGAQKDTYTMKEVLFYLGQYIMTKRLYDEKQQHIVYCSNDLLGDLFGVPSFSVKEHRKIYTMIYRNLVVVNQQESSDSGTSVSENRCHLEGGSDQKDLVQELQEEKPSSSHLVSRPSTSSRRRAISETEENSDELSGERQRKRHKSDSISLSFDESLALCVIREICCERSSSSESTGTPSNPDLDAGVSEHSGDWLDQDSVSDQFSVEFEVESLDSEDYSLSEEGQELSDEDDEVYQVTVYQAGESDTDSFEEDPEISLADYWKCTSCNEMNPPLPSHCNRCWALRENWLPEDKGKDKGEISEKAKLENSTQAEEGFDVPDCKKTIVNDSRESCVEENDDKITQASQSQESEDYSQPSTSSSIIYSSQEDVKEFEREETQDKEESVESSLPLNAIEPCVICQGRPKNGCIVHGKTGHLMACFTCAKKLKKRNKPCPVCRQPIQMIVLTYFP
HIF-2a conf = HIF-2a reporter inhibitor retest, confirmation, luminescence, 786-0 RCC cells; shares compounds with HIF-2a inh; HIF-2a luciferase reporter luminescence, overnight; inhibition, % at 18.8 µM; 1,800 tested, 56% active;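 active = mean inhibition across four replicates of at least 40 percent at the single tested concentration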
HIF-1a counter = HIF-1a luciferase reporter signal reduction – MiaPaCa-2 cells, single concentration, counter-screen for HIF-2a inhibitor project, confirmation. MiaPaCa-2 HIF-1a luciferase reporter, desferoxamine, overnight. shares compounds with HIF-2a inh. 1,800 tested, 72% active. inhibition, % at 18.8 µM. AID 651589, 2012;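 active = mean inhibition of the reporter signal across four replicates at the single tested dose of 50% or more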
Numbers without * were called inactive; . = not tested or not shown. Sampled rows, rich in hits. Any-hit rate of the full collection: about 3%.

SMILES | HIF-2a inh | CF NFkB inh | Peg3 prom inh | ABHD5-PLIN5 inh | TRPM1 prom inh | KKLEB tox | HIF-2a conf | HIF-1a counter | others
Cc1nn(C)cc1/C=C1/CC2C3CC=C4CC(O)CCC4(C)C3CCC2(C)C1=O (stereo not given) | 32 | 18 | 8 | -2 | 1 | -2 | . | .
C[C@H]1CN([C@@H](C)CO)C(=O)CCCn2nncc2CO[C@@H]1CN(C)C(=O)Oc1ccccc1 | -16 | 12 | -11 | -5 | . | -12 | . | .
c1ccc(P(c2ccccn2)c2ccccn2)cc1 | 58* | -7 | 13 | 3 | 4 | 12 | 2 | -6
c1ccc(CN2Cc3ccccc3-n3nncc3C2)nc1 | -3 | -18 | -6 | -2 | . | 5 | . | .
Cc1ccc(OC(=O)N(C)C[C@@H]2OCc3cnnn3CCCC(=O)N([C@@H](C)CO)C[C@H]2C)cc1 | 9 | 7 | -1 | -4 | . | -15 | . | .
CCC(c1nnnn1Cc1ccccc1)N1CCC2(CC1)C(=O)NCN2c1ccccc1 (stereo not given) | 2 | -15 | 18 | -6 | . | 4 | . | .
O=[N+]([O-])c1cccc(NP(=O)(Oc2ccccc2)Oc2ccccc2)c1 | 42* | -7 | 43 | 0 | 15 | 4 | 43* | 47
NC(=S)c1cn(C2OC(CO)C(O)C2O)c2ncnc(N)c12 (stereo not given) | 52* | 90* | 107* | 2 | 82* | -79* | 32 | 105*
COc1cc2c(cc1O)C[C@H]1NCCc3cc4c(c-2c31)OCO4 | 50* | -315 | 44 | -2 | 23 | 17 | 35 | 104*
COC(=O)C1=Nc2ccccc2/C1=C\c1c(O)n(-c2ccc(Br)cc2)c(=O)[nH]c1=O | 23 | 19 | 25 | 19 | 6 | 13 | . | .
COC(=O)C1=C(c2cc3ccccc3o2)C[C@@H]2CC[C@H]1N2C(=O)NCCO | 4 | -5 | 11 | -1 | 0 | -1 | . | .
Cc1nc2cc(-c3cccc(F)c3)nn2c(C)c1CCC(=O)N1CCC2(CC1)OCCO2 | 75* | -6 | -51 | -6 | 6 | 6 | 82* | 53*
C[C@H]1CN([C@@H](C)CO)C(=O)CCCn2nncc2CO[C@H]1CN(C)C(=O)Oc1ccc2ccccc2c1 | 6 | -1 | -8 | 8 | . | -2 | . | .
COC(=O)C12OCC34C(CC5C(C)=C(O)C(=O)CC5(C)C3C(O)C1O)OC(=O)C(OC(=O)/C=C(\C)C(C)C)C24 (stereo not given) | 75* | 96* | 103* | -10 | 85* | -52* | 69* | 106*
COc1cccc(C2CCN(C)C2)c1 (stereo not given) | 5 | -19 | -11 | 1 | . | 1 | . | .
O=Cc1cn(Cc2ccccc2F)c2ccccc12 | 12 | 12 | 19 | 3 | 6 | 13 | . | .
Nc1cc(Cl)c2nonc2c1[N+](=O)[O-] | 94* | 76* | 107* | 20 | 93* | -76* | 97* | 103*
CC(O)C1C=CC=CC(=O)OC2CC3OC4C5OC5(C)CCC4(COC(=O)C4OC4(C)C(O)CO1)C2(C)C31CO1 (stereo not given) | 66* | 83* | 97* | -2 | 70* | -22 | . | .
Oc1ccc(-[n+]2c(-c3ccccc3)cc(-c3ccccc3)cc2-c2ccccc2)cc1 | -22 | 40 | 86* | 21 | 84* | -15 | . | . | Mdm2-MdmX confirm=102*
CCCCCCCSc1cc(OC)c(CCNC)cc1OC | 44* | 29 | 112* | 10 | 102* | -22 | 9 | 106*
COC(=O)C1=C(c2ccc(OCc3ccccc3)c(F)c2)C[C@@H]2CC[C@H]1N2C | -19 | -2 | -19 | -6 | . | -1 | . | .
COc1cc(/C=C(/C)[N+](=O)[O-])ccc1OCc1ccccc1Cl | 94* | 85* | 105* | 90* | 91* | -66* | . | . | Mdm2-MdmX confirm=103*
CCOC(=O)c1cccc(C2=C(CNC(=O)c3ccc([N+](=O)[O-])cc3)[C@H]3CC[C@@H](C2)N3Cc2ccccc2)c1 | -10 | 21 | 1 | -1 | . | -9 | . | .
N#CC(=C(O)c1ccc(S(=O)(=O)N(CCCl)CCCl)cc1)c1nc2ccccc2[nH]1 | -117 | -16 | -56 | 4 | -7 | 8 | . | .
CC(C)C[C@@H]1COc2cc(N3CCN(C)CC3)ccc2S(=O)(=O)N1 | 4 | . | . | -10 | . | . | . | .
SMILES | HIF-2a inh | CF NFkB inh | Peg3 prom inh | ABHD5-PLIN5 inh | TRPM1 prom inh | KKLEB tox | HIF-2a conf | HIF-1a counter | others
COC(=O)C1=C(c2ccc(OCc3ccccc3)cc2)C[C@@H]2CC[C@H]1N2C(=O)NCCc1ccc(F)cc1 | -8 | -6 | 18 | 0 | . | -8 | . | .
CNC(C)Cc1ccccc1Sc1ccc(O)cc1 (stereo not given) | 50* | -1 | 9 | 5 | -11 | -2 | 0 | 49
COc1ccc2c3c1OC1C(=O)CC[C@@]4(O)[C@@H](C2)N(CC2CC2)CC[C@]314 (stereo not given in full) | 19 | 0 | -13 | 4 | -4 | 1 | . | .
CCC(C)C1NC(=O)C(NC(=O)C(CC(C)C)N(C)C(=O)C2CCCN2C(=O)C(C)O)C(C)OC(=O)C(Cc2ccc(OC)cc2)N(C)C(=O)C2CCCN2C(=O)C(CC(C)C)NC(=O)[C@H](C)C(=O)[C@H](C(C)C)OC(=O)CC1O (stereo not given in full) | 83* | 94* | 100* | 1 | 105* | -70* | 79* | 100*
CN(C)P1(=O)N(C)CCN1C | 5 | 17 | 17 | 4 | . | -3 | . | .
O=C(NCP(=O)(Oc1ccccc1)Oc1ccccc1)OCc1ccccc1 | 11 | -14 | 8 | 0 | . | 0 | . | .
C[C@H]1CCC/C=C/[C@@H]2C[C@H](O)C[C@H]2[C@H](O)/C=C/C(=O)O1 | 60* | 76* | 43 | -2 | 81* | 17 | 43* | 75* | Mdm2-MdmX confirm=96*
CCC(c1ccc(C)cc1)N1C(=O)C2C3CCC(O3)C2C1=O (stereo not given) | 11 | -27 | 5 | 5 | 1 | -1 | . | .
CC(=O)OC[C@]12CCC(C)=C[C@H]1O[C@@H]1[C@H](O)[C@@H](OC(C)=O)[C@@]2(C)[C@]12CO2 | 90* | 104* | 108* | 1 | 91* | -56* | 81* | 105*
CC1=CC2OC3CC4OC(=O)C=CC=CC(=O)OCCC(C)C(O)C(=O)OCC2(CC1O)C4(C)C31CO1 (stereo not given) | 75* | 84* | 101* | -7 | 86* | -44 | 72* | 103*
